We go through 15 molecules from PubChem BioAssay.

A short description of test [1]: binders of probe aFSTL3 on microarray, primary screen, stem cell growth factor project, biochemical, small-molecule microarray, fluorescence 635/667 (AID 1064).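 Note: measures binding of the biotinylated anti-FSTL3 antibody to printed compounds.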 The settings on record: higher = more signal.
Test [2] in a line: binders from COS7 lysate, DM2A8 probe, primary screen, torsin A project, cell lysate, small-molecule microarray, fluorescence 635/667 (AID 1065). The following applies: higher = more signal, COS7 lysate expressing mutant human TOR1A.
Test [3] is described as follows: binders of probe aFGF2 on microarray, primary screen, stem cell growth factor project, biochemical, small-molecule microarray, fluorescence 635/667 (AID 1067).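 Note: measures binding of biotinylated aFGF2 protein to printed compounds on slides; z-score merges feature fluorescence and signal-to-noise across triplicate slides.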 The following applies: higher = more signal.
Test [4] can be described thus: binders of probe aFGF10 on microarray, primary screen, stem cell growth factor project, biochemical, small-molecule microarray, fluorescence 635/667 (AID 1071).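 Note: score merges 667 nm spot intensity and signal to noise from triplicate slides.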 The settings on record: higher = more signal.
Test [5] has as its target Neurogenic locus notch homolog protein 2 (Homo sapiens) (UniProt Q04721). Kind of test: Notch2 binders on small-molecule microarrays, primary screen, biochemical, small-molecule microarray, 635 nm fluorescence, stem cell growth factors (AID 1073). The settings on record: Notch2 binding, higher = more signal.
Test [6] addresses Pro-neuregulin-1, membrane-bound isoform (Homo sapiens) (UniProt Q02297). Description: NRG1 binders on small-molecule microarrays, primary screen, psychiatric disease protein project, biochemical, small-molecule microarray, fluorescence 635/667 (AID 1075).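 Note: score combines 667 nm spot fluorescence with signal to noise.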 The following applies: NRG1 binding, 635 nm fluorescence, higher = more signal.
Test [7] deals with Neuregulin-1 EGF-like domain. Description: binders of neuregulin-1 EGF-like domain, primary screen, biochemical, small-molecule microarray, 635 nm fluorescence (AID 1081).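 Note: binding of the protein to compounds printed on small-molecule microarray slides.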 The following applies: small-molecule microarray binding, higher = more signal.
The nature of test [8]: FRG1 promoter luciferase signal modulators, primary screen, FRG1 inhibition for FSHD, cell-based, C2C12 myotubes, firefly/Renilla luciferase, luminescence (AID 1084). The following applies: higher = more signal, called active from +8 up or from −8 down.
Test [9] can be described thus: binders of probe aFST on microarray, primary screen, stem cell growth factor project, biochemical, small-molecule microarray, fluorescence 635/667 (AID 1086).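 Note: score merges 667 nm fluorescence with signal-to-noise of each printed compound spot.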 The following applies: higher = more signal.
Test [10] in a line: binders of probe aHhip on microarray, primary screen, stem cell growth factor project, biochemical, small-molecule microarray, fluorescence 635/667 (AID 1087).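 Note: score merges spot fluorescence at 667nm with spot signal to noise ratio.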 The settings on record: higher = more signal.

The source made the active and inactive calls.

Sequence of Pro-neuregulin-1, membrane-bound isoform (Homo sapiens) (Q02297 whole entry, looked up, the tested form may be a part, canonical isoform): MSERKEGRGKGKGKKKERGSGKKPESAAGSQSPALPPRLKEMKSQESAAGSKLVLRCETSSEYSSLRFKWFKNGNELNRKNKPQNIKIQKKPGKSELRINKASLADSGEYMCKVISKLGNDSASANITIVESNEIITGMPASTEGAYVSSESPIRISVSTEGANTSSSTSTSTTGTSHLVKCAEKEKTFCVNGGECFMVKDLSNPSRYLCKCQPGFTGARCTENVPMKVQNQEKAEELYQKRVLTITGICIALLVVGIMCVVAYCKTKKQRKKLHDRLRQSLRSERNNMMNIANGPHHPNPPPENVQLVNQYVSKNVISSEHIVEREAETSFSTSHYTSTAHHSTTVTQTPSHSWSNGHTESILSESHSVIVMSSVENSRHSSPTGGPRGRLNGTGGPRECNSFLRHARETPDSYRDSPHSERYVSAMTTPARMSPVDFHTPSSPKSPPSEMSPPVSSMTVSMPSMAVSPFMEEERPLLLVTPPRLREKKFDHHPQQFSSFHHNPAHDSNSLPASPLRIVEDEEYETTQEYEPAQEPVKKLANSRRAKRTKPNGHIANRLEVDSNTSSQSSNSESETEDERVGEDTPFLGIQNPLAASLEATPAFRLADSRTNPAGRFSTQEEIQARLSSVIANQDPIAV
Sequence of Neurogenic locus notch homolog protein 2 (Homo sapiens) (Q04721 whole entry, looked up, canonical isoform): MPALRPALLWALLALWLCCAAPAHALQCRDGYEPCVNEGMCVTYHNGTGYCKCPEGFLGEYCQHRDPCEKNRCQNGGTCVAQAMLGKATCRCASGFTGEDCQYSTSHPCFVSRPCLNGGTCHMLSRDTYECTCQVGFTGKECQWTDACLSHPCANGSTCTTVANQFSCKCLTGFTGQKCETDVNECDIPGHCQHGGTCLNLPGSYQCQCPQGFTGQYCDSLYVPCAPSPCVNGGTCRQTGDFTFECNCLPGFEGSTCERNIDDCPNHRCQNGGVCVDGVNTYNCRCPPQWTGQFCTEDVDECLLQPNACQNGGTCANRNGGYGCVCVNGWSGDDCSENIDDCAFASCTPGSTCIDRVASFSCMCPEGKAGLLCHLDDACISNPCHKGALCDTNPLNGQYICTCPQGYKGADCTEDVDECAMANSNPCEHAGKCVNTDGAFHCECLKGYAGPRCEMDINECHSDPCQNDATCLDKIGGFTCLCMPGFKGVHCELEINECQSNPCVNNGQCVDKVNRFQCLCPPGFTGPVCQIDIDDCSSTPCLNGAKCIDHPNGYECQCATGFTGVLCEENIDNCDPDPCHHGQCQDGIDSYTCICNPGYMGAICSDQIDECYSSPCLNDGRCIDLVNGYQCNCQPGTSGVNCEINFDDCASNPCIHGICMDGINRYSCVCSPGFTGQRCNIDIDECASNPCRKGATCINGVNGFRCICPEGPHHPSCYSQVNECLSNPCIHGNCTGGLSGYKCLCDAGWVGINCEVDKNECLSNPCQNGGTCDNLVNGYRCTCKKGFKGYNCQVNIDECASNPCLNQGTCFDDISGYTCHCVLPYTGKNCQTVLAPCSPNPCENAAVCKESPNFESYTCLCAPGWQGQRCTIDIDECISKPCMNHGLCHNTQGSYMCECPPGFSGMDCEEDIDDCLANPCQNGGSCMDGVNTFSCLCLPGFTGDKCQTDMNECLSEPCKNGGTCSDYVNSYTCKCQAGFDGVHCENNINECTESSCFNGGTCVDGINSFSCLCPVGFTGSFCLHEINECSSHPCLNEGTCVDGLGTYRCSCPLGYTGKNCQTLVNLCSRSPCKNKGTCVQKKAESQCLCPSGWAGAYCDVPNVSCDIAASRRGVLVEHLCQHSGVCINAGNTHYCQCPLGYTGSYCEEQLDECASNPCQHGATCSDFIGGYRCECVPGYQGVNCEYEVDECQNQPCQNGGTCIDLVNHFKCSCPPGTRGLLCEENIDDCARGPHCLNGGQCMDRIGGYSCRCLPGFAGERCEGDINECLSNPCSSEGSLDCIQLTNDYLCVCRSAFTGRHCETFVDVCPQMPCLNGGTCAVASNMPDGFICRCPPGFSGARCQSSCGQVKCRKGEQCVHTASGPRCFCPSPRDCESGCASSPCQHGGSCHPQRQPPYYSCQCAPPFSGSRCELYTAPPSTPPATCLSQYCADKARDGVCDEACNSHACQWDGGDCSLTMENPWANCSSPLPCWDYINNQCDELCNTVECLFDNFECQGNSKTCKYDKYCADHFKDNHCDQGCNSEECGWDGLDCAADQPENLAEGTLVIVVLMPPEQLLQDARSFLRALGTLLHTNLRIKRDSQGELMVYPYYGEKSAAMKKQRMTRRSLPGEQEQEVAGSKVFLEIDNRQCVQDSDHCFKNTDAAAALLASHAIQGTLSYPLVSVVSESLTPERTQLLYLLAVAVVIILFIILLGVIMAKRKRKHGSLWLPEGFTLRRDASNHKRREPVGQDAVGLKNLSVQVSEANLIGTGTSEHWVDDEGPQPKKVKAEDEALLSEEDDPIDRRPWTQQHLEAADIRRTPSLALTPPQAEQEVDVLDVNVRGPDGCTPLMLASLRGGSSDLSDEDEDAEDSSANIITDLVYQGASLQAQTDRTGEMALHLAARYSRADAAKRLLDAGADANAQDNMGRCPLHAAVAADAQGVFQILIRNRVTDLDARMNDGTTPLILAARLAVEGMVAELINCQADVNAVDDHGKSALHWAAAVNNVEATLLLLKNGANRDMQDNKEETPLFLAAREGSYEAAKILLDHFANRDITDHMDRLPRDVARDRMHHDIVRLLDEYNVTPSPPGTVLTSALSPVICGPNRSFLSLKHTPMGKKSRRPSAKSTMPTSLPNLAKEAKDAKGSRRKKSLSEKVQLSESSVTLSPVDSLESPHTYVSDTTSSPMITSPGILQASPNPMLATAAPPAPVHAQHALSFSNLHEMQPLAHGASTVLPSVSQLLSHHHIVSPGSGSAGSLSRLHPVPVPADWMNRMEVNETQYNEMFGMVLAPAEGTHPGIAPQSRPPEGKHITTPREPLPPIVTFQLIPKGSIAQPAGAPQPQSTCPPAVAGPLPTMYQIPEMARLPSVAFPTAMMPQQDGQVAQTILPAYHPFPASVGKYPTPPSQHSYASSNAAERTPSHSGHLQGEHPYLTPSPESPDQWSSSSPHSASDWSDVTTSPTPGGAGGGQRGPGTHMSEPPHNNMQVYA

For `[N-]=[N+]=NCc1ccccc1C[C@]1(C(=O)O)N=C(c2ccc(OCCCO)cc2)O[C@H]1c1ccccc1CN=[N+]=[N-]`, the composite z-score in [1] was -0.0279; in test [2], 0.169; in [3] it was -0.0474; in [4], 0.396; in [5], 0.591; in test [6], 1.53. In addition, the composite z-score in test [7] was 1.16; in test [9], 0.467; in test [10], -0.239. Moreover, in [8], the z-score was -1.66 (inactive).

In the case of `CC(C)NC(=O)[C@@]1(Cc2ccccc2I)c2ccccc2C(=O)N(Cc2ccccc2)[C@H]1c1ccc(CO)cc1`, the composite z-score in [1] was 0.0478; in test [2] it was 0.613; in test [3] it was -0.017; in test [4], 0.554; in test [5], 0.787; in test [6], 1.38. The composite z-score was 0.986 in test [7], 0.612 in [9] and 0.0401 in test [10]. Besides, the z-score in test [8] was -2.91 (inactive).

For the molecule `COCCOC(=O)N1C(=O)[C@@]2(c3cc(C#CC4=CCCCC4)ccc31)[C@H](C(=O)NC[C@H](O)c1ccccc1)[C@H]1C(=O)O[C@H](c3ccccc3)[C@H](c3ccccc3)N1[C@@H]2c1ccc(O)cc1`, the composite z-score was -0.377 in test [1]; 0.189 in [2]; -0.105 in [3]; 0.797 in test [4]; 1.23 in test [5]; 0.996 in [6]. Further, the composite z-score is 1.19 in [7], 0.353 in test [9] and -0.0296 in [10]. Moreover, in test [8], the z-score was 0.591 (inactive).

On to `C=C(CCCC)/C(=C/C[C@H](OC(C)=O)c1ccc(CO)o1)c1cnc2ccccc2c1`, for which the composite z-score in [1] is -0.472; in test [2] it was 0.773; in test [3], -0.0749; in test [4], 1.14; in test [5], 1.1; in test [6], 0.963. Moreover, the composite z-score in test [7] amounted to 1.26; in [9] it was 0.13; in test [10] it was 0.0505. Moreover, in test [8], the z-score is 0.13 (inactive).

`COC(=O)[C@@]1(Cc2ccccc2)[C@H]2c3cc(C(=O)N4CCCC4)n(Cc4ccc(C)o4)c3C[C@H]2CN1C(=O)c1ccccc1`: the composite z-score in test [1] is 0.385; in [2] it was 0.225; in test [3] it was -0.162; in test [4], 0.0426; in test [5], 1.54; in [6], 1.37. Besides, the results for the composite z-score in [7], in test [9] and in test [10] were 0.476, 0.935 and 0.259, respectively. The z-score in test [8] was 0.0318 (inactive).

Take `C[N+](C)(C)CCCCCCNC(=O)[C@H]1C[C@H]2C(=O)N3CCC[C@H]3C(=O)N2[C@H]1c1ccc(O)cc1`: the composite z-score in test [1] was 0.159; in [2], 1.01; in test [3], -0.116; in test [4], -0.0314; in test [5], -0.967; in [6] it was 1.96. Further, the figures for the composite z-score in test [7], in [9] and in [10] were 1.37, -0.106 and -0.0618, respectively. For the same molecule, the z-score in test [8] is 3.58 (inactive).

With `CC(C)N1CC=CC23O[C@@H]4C=CCOC(=O)[C@@H]4[C@H]2C(=O)N(CCO)[C@@H]3C1=O` (stereo not given in full), the composite z-score was 0.283 in [1]; -1.72 in test [2]; -0.187 in test [3]; -0.484 in test [4]; -1.11 in test [5]; 0.247 in test [6]. The results for the composite z-score in [7], in test [9] and in test [10] were 1.02, -0.634 and -0.397, respectively. The z-score in test [8] is 0.188 (inactive).

Regarding `COC(=O)C(CC#Cc1ccc2c(c1)[C@]1(C(=O)N2)[C@H](C(=O)NC[C@H](O)c2ccccc2)[C@H]2C(=O)O[C@H](c3ccccc3)[C@H](c3ccccc3)N2[C@@H]1c1ccc(OCCO)cc1)C(=O)OC`, the composite z-score amounted to 1.4 in test [1]; 1.2 in test [2]; 0.225 in test [3]; 0.641 in [4]; 1.37 in test [5]; 1.41 in test [6]. In addition, the results for the composite z-score in [7], in test [9] and in [10] were 1.3, 2.31 and -0.447, respectively. In test [8], the z-score was 1.9 (inactive).

As for `CCCCC=C[C@@H](NC(=O)c1ccco1)c1ccccc1`, the composite z-score in test [1] was -0.0252; in test [2], 0.0908; in test [3], 0.0603; in [4] it was 0.372; in [5], 0.929; in test [6], 0.783. Besides, the composite z-score in test [7] is -0.628; in test [9], 0.199; in test [10], 0.525. In [8], the z-score was 1.36 (inactive).

As to `COCCOC(=O)N1C(=O)[C@@]2(c3cc(C#CCC(C(=O)OC)C(=O)OC)ccc31)[C@H](c1ccc(O)cc1)N1[C@H](c3ccccc3)[C@H](c3ccccc3)OC(=O)[C@H]1[C@@H]2C(N)=O`, the composite z-score in test [1] is -0.239; in test [2], 0.365; in test [3], 0.0661; in test [4], 1.11; in test [5], 1.1; in [6], 0.328. Also, the composite z-score in test [7] is 1.32; in test [9], 0.404; in [10], -0.124. Also, the z-score in test [8] was -0.4 (inactive).

For the molecule `CC1CC/C=C\[C@H]2OC34C=CCN(Cc5ccccc5)C(=O)[C@H]3N(CCCCCO)C(=O)[C@@H]4C2C(=O)O1` (stereo not given in full), the composite z-score in test [1] was 0.158; in test [2], -0.467; in [3] it was -0.149; in [4], 0.155; in [5], -0.864; in [6], -0.68. The composite z-score in test [7] was 1.5; in test [9], -0.677; in test [10] it was -0.312. For the same molecule, the z-score in [8] was 0.367 (inactive).

`[N-]=[N+]=NCc1ccccc1C[C@]1(C(=O)NCC(O)CO)N=C(c2ccc(OCCCO)cc2)O[C@H]1c1ccccc1N=[N+]=[N-]` (stereo not given in full): the composite z-score was 1.55 in test [1]; 0.459 in [2]; -0.01 in test [3]; 0.77 in test [4]; 0.814 in [5]; 1.17 in [6]. For the same molecule, the results for the composite z-score in test [7], in test [9] and in test [10] were 0.731, 0.575 and -0.194, respectively. The z-score in test [8] was -0.5 (inactive).

Consider `[N-]=[N+]=NCc1ccccc1C[C@@]1(C(=O)N2CCOCC2)N=C(c2ccc(OCCCO)cc2)O[C@@H]1c1ccccc1CN=[N+]=[N-]`, for which the composite z-score turned out to be 0.998 in test [1]; 0.232 in test [2]; 0.266 in [3]; 1.01 in [4]; 1.52 in test [5]; 1.91 in test [6]. The composite z-score in test [7] turned out to be 1.37; in test [9], 1.57; in test [10] it was 0.156. In test [8], the z-score is -3.63 (inactive).

Consider `COCCOC(=O)N1C(=O)[C@@]2(c3cc(C#CCC(C(=O)OC)C(=O)OC)ccc31)[C@H](C(=O)N1CCN(c3ncccn3)CC1)[C@H]1C(=O)O[C@H](c3ccccc3)[C@H](c3ccccc3)N1[C@@H]2c1ccc(OCCO)cc1`, for which the composite z-score was -0.462 in test [1]; 0.185 in test [2]; -0.0293 in test [3]; 0.0875 in [4]; 0.213 in test [5]; 0.386 in test [6]. For the same molecule, the results for the composite z-score in test [7], in [9] and in test [10] were 1.06, 0.0723 and -0.0088, respectively. Also, in test [8], the z-score was -0.644 (inactive).

Consider `O=C1O[C@H](c2ccccc2)[C@H](c2ccccc2)N2[C@H]1[C@@H](C(=O)O)[C@]1(C(=O)Nc3ccc(C#CC4=CCCCC4)cc31)[C@H]2c1ccc(OCCO)cc1`, for which the composite z-score in test [1] is -0.0152; in test [2] it was 0.651; in [3] it was -0.0438; in test [4], 1.09; in test [5], 1.44; in test [6] it was 1.77. The composite z-score was 1.34 in test [7], 1.03 in test [9] and -0.0672 in test [10]. In test [8], the z-score is 0.448 (inactive).
